This is one part of a sample in which hits are shown more often than they occur.
TTR transcr act – TTR transcription activators in neuroblastoma reporter cells, primary screen, cell-based, luminescence, SH-SY5Y, TTR promoter Gaussia luciferase. hit rate 1.3% among 92,000. 100% = recombinant luciferase protein wells. activation, % at 16.7 µM. AID 1117267, 2014;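 active = activation above the mean of all tested compounds plus 3 SD, cut at about 9.5% in these data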;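 also: cells exposed to compounds for one day before reading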
TTR inh HuH7 – TTR promoter reporter inhibitors in hepatoma cells, counter-screen for TTR transcription activator project, cell-based, luminescence, HuH7 hepatoma; HuH7 TTR promoter-Gaussia luciferase reporter; AID 1117279, 2014; inhibition, % at 16.7 µM; hit rate 4% among 1,100; shares compounds with TTR transcr act;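 active = average inhibition above the solvent-only control wells' mean plus 3 SD, cut at about 15% in these data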;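 also: inhibitors lower well luminescence so higher value means more inhibition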
TTR act confirm – TTR transcription activators, retest, confirmation, cell-based, luminescence, SH-SY5Y, triplicate; shares compounds with TTR transcr act; SHSY5Y TTR promoter Gaussia luciferase; 100% = purified Lucia enzyme wells, no cells; activation, % at 16.7 µM; 1,100 tested, under 10 active; AID 1117280, 2014;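 active = mean activation above a set limit taken from the earlier primary screen, cut at about 11% in these data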
A number is an active result.

O=C(NCc1ccccn1)c1c(-c2ccccc2)sc2ccccc12 was read as TTR transcr act inactive.
For COc1ccc(N(C(=O)Cc2cccs2)C(C(=O)NC2CCCC2)c2ccncc2)cc1 (stereo not given) the results were TTR transcr act 18, TTR inh HuH7 inactive and TTR act confirm inactive.
`CC(=O)C1C(C)CC2C3CCC4CC(=O)CCC4(C)C3CCC21C` (stereo not given) gave TTR transcr act inactive.
Screening C=C(C)[C@@H](O)COc1c2ccoc2cc2oc(=O)ccc12 returned TTR transcr act 10, TTR inh HuH7 inactive and TTR act confirm inactive.
For O=C(c1cccc(F)c1)n1ccc2ccc(-c3ccc4ccn(Cc5ccccc5)c4c3)cc21 the results were TTR transcr act inactive.
`COC(=O)[C@H](Cc1ccccc1)N1CC=CS1(=O)=O` gave TTR transcr act inactive.
FC(F)(F)c1cccc(Cn2ccc3ccc(-c4ccc5ccn(Cc6cccc(C(F)(F)F)c6)c5c4)cc32)c1 was read as TTR transcr act inactive.
For CCCN=C1N(CC)C[C@@H]2[C@@H]3C(=O)N(Cc4ccccc4)C(=O)[C@@H]3[C@](C)(C(=O)OC)N12 the results were TTR transcr act inactive.
For COc1ccc(N(C(=O)c2ccco2)C(C(=O)NC2CCCCC2)c2ccccc2)cc1 (stereo not given) the results were TTR transcr act inactive.
For CC1(C(=O)Nc2ccc3ccccc3c2)CCC(=O)N1C1CCN(Cc2ccccc2)CC1 (stereo not given) the results were TTR transcr act inactive.
COCCCNC(=O)c1cccs1 was read as TTR transcr act 16, TTR inh HuH7 inactive and TTR act confirm inactive.
Cc1cc(N2CCN(C)CC2)nc2ccc(NC(=S)NCCN3CCc4ccccc4C3)cc12 was read as TTR transcr act inactive.
`CC(C)(C)C(=O)N1CCC(O)(CS(=O)(=O)Cc2ccccc2Cl)CC1` gave TTR transcr act inactive.
Screening C=CCN1C(=O)[C@H](CC(=O)NCC23CC4CC(CC(C4)C2)C3)[C@@]2(C(=O)OCC)CCCC=C12 returned TTR transcr act inactive.
Screening O=C(Nc1nc2ncccn2c1-c1ccccc1)C1CC1 returned TTR transcr act inactive.
`CCCCN1C(=O)c2ccccc2NC1c1ccc(OC)c(COc2ccc(NC(C)=O)cc2)c1` (stereo not given) gave TTR transcr act inactive.
C[C@]12CC[C@H](O)CC1=C[C@H](O)C1C2CC[C@@]2(C)C1CC[C@@]2(O)C#Cc1ccc(CN)cc1 (stereo not given in full) was read as TTR transcr act 12, TTR inh HuH7 inactive and TTR act confirm inactive.
Screening O=C(NCC1CCCO1)c1ccc2c(=O)n(-c3ccc(F)cc3)c(=S)[nH]c2c1 (stereo not given) returned TTR transcr act 12.1, TTR inh HuH7 inactive and TTR act confirm inactive.
`COc1cc(O)c(C(CC(=O)N2CC(C)OC(C)C2)c2ccc3c(c2)OCO3)c(OC)c1` (stereo not given) gave TTR transcr act inactive.
For Cc1cccc(NS(=O)(=O)c2ccc3c(c2)NC(=O)CC(=O)N3)c1 the results were TTR transcr act 13, TTR inh HuH7 inactive and TTR act confirm inactive.
`COC(=O)[C@]12C[C@H](CC(=O)N3CCOCC3)C(=O)N(Cc3cccc4ccccc34)C1=C[C@H](C1CCCC1)O[C@@H]2C` gave TTR transcr act inactive.
Screening COc1ccc2oc(=O)c(C(=O)Nc3ccccc3O)cc2c1 returned TTR transcr act inactive.
For O=C(Nc1c(-c2ccc(F)cc2)nc2ncccn12)C1CC1 the results were TTR transcr act inactive.
`C/C=C/C(=O)OCC(=O)Nc1ccc(OC)c(Cl)c1` gave TTR transcr act 12, TTR inh HuH7 inactive and TTR act confirm inactive.
`O=S(=O)(Nc1ccccn1)c1ccc(Br)cc1` gave TTR transcr act inactive.
Screening CC1O[C@@H](O[C@H](C)CC[C@@H](C)O[C@H]2OC(C)[C@@H](O)C[C@H]2O)C(O)C[C@H]1O (stereo not given in full) returned TTR transcr act 14, TTR inh HuH7 inactive and TTR act confirm inactive.
For C=CCN1C(=O)[C@@H](CC(=O)N2CCCC2)[C@]2(C(=O)OC)CCCCC=C12 the results were TTR transcr act inactive.
Screening C[C@H]1[C@@H](N(C)CC2CCCCC2)CC[C@@]23CCCN2C(=O)CCC[C@@H]13 returned TTR transcr act inactive.
`CC(=O)c1ccc(Nc2cc(C)nc3ncnn23)cc1` gave TTR transcr act inactive.
For O=C(CNC(=O)c1ccccc1F)NCCc1ccc(Cl)cc1Cl the results were TTR transcr act inactive.
Cc1ccc(CN2CCCCC(NC(=O)c3ccccc3)C2=O)cc1 (stereo not given) was read as TTR transcr act inactive.
`O=[N+]([O-])c1cccnc1N1CCOCC1` gave TTR transcr act inactive.
`O=C(CN1C(=O)c2ccccc2C1=O)NC(Cc1ccccc1)C(=O)O` (stereo not given) gave TTR transcr act inactive.
Screening C[C@H]1CN([C@@H](C)CO)S(=O)(=O)c2ccc(-c3cncnc3)cc2O[C@H]1CN(C)C(=O)NC1CCCC1 returned TTR transcr act inactive.
`Cn1cccc1/C=N/NC(N)=S` gave TTR transcr act inactive.
For CCN=C1S/C(=C/c2cc(C)n(-c3ccc(Cl)cc3F)c2C)C(=O)N1CC the results were TTR transcr act inactive.
CC(=O)c1cccc(N(CC(=O)Nc2ccc(S(=O)(=O)N3CCCC3)cc2)S(C)(=O)=O)c1 was read as TTR transcr act inactive.
For Cc1cc(NC(=O)C(C)SCC(=O)OC(C)C(=O)Nc2cccc(C#N)c2)no1 (stereo not given) the results were TTR transcr act inactive.
C[C@H](NC(=O)OCc1ccccc1)P(=O)(O)O was read as TTR transcr act inactive.
For Cc1ccc(CCNC(=O)CCNS(=O)(=O)c2ccc3c(c2)c(=O)n(C)c(=O)n3C)cc1 the results were TTR transcr act 9.9, TTR inh HuH7 inactive and TTR act confirm inactive.
`O=[N+]([O-])c1cccc(-c2nc(-c3ccccn3)no2)c1` gave TTR transcr act inactive.
Nc1c2c(=O)[nH]c(O)cc2nn1-c1ccccc1 was read as TTR transcr act inactive.
For Cc1ccccc1CNC1CCC12CCC(c1ccccc1)CC2 (stereo not given) the results were TTR transcr act inactive.
Screening COc1ccc(CNC2CCC23CCC(c2ccccc2)CC3)cc1OC (stereo not given) returned TTR transcr act inactive.
`CCCNC(=O)N(C)C[C@@H]1Oc2cc(Br)ccc2S(=O)(=O)N([C@@H](C)CO)C[C@H]1C` gave TTR transcr act inactive.
For O=C(NN(Cc1ccccc1)Cc1ccccc1)c1ccccc1 the results were TTR transcr act inactive.
Screening O=C(Oc1ccc([N+](=O)[O-])cc1)O[C@H]1CC[C@@]23CCCN2C(=O)CCC[C@H]3C1 returned TTR transcr act inactive.
Screening O=C(C[C@H]1CC[C@@H]2[C@H](COC[C@H](O)CN2Cc2cccc(F)c2)O1)NCc1cccc(F)c1 returned TTR transcr act inactive.
Screening Cn1cnnc1SCc1ccccc1 returned TTR transcr act 18, TTR inh HuH7 inactive and TTR act confirm inactive.
For CCN(C(=O)[C@@H](C1CC1)[C@@H](O)c1ccc(Cl)cc1)c1ccccc1 the results were TTR transcr act inactive.

From PubChem
